Reference: PubChem BioAssay (EPA / NIEHS)
Active and inactive are the calls of the source. The calls were made as follows: active = hit-call score of the fitted dose curve at least 0.9, where 1 is the maximum; inactive = score below 0.9.

read-out: Glutamate-cysteine ligase regulatory (GCLM), GCLM (gene 2730); experiment: LTEA_HepaRG_GCLM: Life Technologies and Expression Analysis (LTEA) Assay for Glutamate-cysteine ligase regulatory (GCLM) using HepaRG (AID 2283500); settings: mRNA level, 48 h; actives raise or lower the signal
Protocol: LTEA_HepaRG is a cell based, multiplexed-readout assay that uses HepaRG, a human liver cell line, with measurements taken at 48 hours after chemical dosing on a 96-well plate.LTEA_HepaRG_GCLM is one of 102 assay component(s) measured in the LTEA HepaRG cell culture assay. It is a marker of Cell proliferation, survival, death.Data from the assay component LTEA_HepaRG_GCLM was analyzed into 1 endpoint. This assay endpoint, LTEA_HepaRG_GCLM, was analyzed with bidirectional fitting relative to DMSO as the negative control and baseline of activity. Using a type of inducible reporter, measures of mRNA induction for gain or loss-of-signal activity can be used to understand regulation of transcription factor activity. To generalize the intended target to other relatable targets, this assay endpoint is annotated to the ligase intended target family, where the subfamily is C-N ligase.
A total of 1060 chemcials from the ToxCast library were tested in eight-point concentration-response experiments. Cell culture and cytotoxicity assays were conducted at Thermo Fisher Scientific's Custom Services facility (Madison, WI). A single lot of human HepaRG cells (Thermo Fisher Scientific, Frederick, MD) was used for the cell culture experiments. 96-well format collagen type I coated plates of human HepaRG cells were prepared using established methods. Briefly, cryopreserved HepaRG cells were thawed, plated at a density of approximately 100,000 cells/well in HepaRG Thaw, Plate, and General Purpose media (HPRG770, Thermo Fisher Scientific), and incubated for 48 hours. 0.5% DMSO was selected as vehicle control to balance the requisite need of DMSO in HepaRG cultures to maintain differentiation (for example, baseline metabolism, proportions of hepatocytes vs. cholangiocytes), while enabling further hepatic receptor pathway activation (for example, PXR and CAR) in response to chemical exposure. 48 hours after plating, the culture medium was replaced with HepaRG Serum-Free Incudtion Media. Cells were exposed to each test chemical in duplicate and maintained in CO2 incubators for another 48 hours. Chemical plates were thawed to room temperature and 200x concentrations of treatment groups were prepared. 8-point conentration-reponse curves were made with the highest exposure at 100 uM, followed by half-log dilutions, all in 0.5% DMSO. Each test plate contained variouse controls, induction positive controls (1mM phenobarbital), cytotoxicity positive controls ([…] aflatoxin B1), vehicle controls (0.5% DMSO), and total lysis controls (0.5% DMSO). Cell morphology images were taken using an Essen IncuCyte FLR automated microscope, with six 96-well plates imaged in about 24 minutes. Images were captured and exported and JPEG files. Spent culture media was transfered to black-well plates for the LDH assay, and remaining media was sorted at -80 C for later use. Cells were treated with RLT buffer and frozen until shipped for gene expression analysis. Total RNA was isolated from the cell suspension in 75 uL of Buffer RLT (Qiagen, Germantown, MD 20874) by Quintiles/Expression Analysis (Durham, NC) using a custom isolation procedure. Total RNA from each plate well was transferred to a preamplification plate. Fluidigm's 96.96 Dynamic ArrayTM (Fluidigm, Amsterdam, the Netherlands) technology was used for gene expression analyses by quantitative reverse transcription polymerase chain reaction (qRT-PCR, performed by Quintiles/Expression Analysis, Durham, NC)89. Standard TaqManTM Assays (Applied Biosystems/ThermoFisher Scientific, Foster City, CA) were used to assess the expression of 93 genes selected based on their selectivity and sensitivity to important hepatic receptors known to be modulated by environmental chemicals; importance in human hepatocyte functionality; and hepatotoxicity. […]

| SMILES | outcome | AC50 |
| --- | --- | --- |
| O=NN(c1ccccc1)c1ccccc1 | inactive |  |
| N#Cc1ccc(N(CC(N)=O)CC(F)(F)F)cc1C(F)(F)F | inactive |  |
| CCNc1nc(NC(C)C)nc(SC)n1 | inactive |  |
| Cc1ccccc1O | inactive |  |
| Nn1cnnc1 | inactive |  |
| CCC(=O)O[C@H]1CC[C@H]2[C@@H]3CCC4=CC(=O)CC[C@]4(C)[C@H]3CC[C@]12C | inactive |  |
| c1ccc(-c2ccccc2)cc1 | inactive |  |
| CN(C)CCO | inactive |  |
| CC1=C2C[C@H]3[C@@H](CC=C4C[C@@H](O)CC[C@@]43C)[C@@H]2CC[C@]12O[C@@H]1C[C@H](C)CN[C@H]1[C@H]2C | inactive |  |
| Oc1ccc(Cl)cc1Cl | inactive |  |
| C[C@]12CCC(=O)C=C1CC[C@@H]1[C@@H]2CC[C@]2(C)C(=O)CC[C@@H]12 | inactive |  |
| Cc1cc(O)ccc1Cl | inactive |  |
| COS(=O)(=O)OC | inactive |  |
| ClC1=C(Cl)[C@]2(Cl)[C@@H]3[C@@H](Cl)[C@H]4O[C@H]4[C@@H]3C1(Cl)C2(Cl)Cl | inactive |  |
| CC(C)C(=O)OCC(C)(C)C(OC(=O)C(C)C)C(C)C (stereo not given) | inactive |  |
| C=CC(=O)NCNC(=O)C=C | inactive |  |
| ClC1=C(Cl)[C@]2(Cl)[C@@H]3[C@@H]4C[C@@H]([C@H]5O[C@@H]45)[C@@H]3[C@@]1(Cl)C2(Cl)Cl | inactive |  |
| COc1ccc(O)c(C(C)(C)C)c1 | inactive |  |
| CCCN(CCC)N=O | inactive |  |
| ClC(Cl)=C(c1ccc(Cl)cc1)c1ccc(Cl)cc1 | inactive |  |

| SMILES | outcome | AC50 |
| --- | --- | --- |
| CC(c1ccc(O)cc1)(c1ccc(O)cc1)c1ccc(O)cc1 | inactive |  |
| Cc1cc2c3c(c1)C(c1ccccc1)=N[C@@H](NC(=O)c1ccncc1)C(=O)N3CC2 | inactive |  |
| CCC(C)c1cc([N+](=O)[O-])cc([N+](=O)[O-])c1O (stereo not given) |  | 50000 nM (active) |
| Cc1cccc([N+](=O)[O-])c1 | inactive |  |
| Cc1cccc(C)c1N | inactive |  |
| Clc1ccc(C(c2ccccc2Cl)C(Cl)(Cl)Cl)cc1 (stereo not given) | inactive |  |
| NS(=O)(=O)C(F)(F)C(F)(F)C(F)(F)C(F)(F)C(F)(F)C(F)(F)C(F)(F)C(F)(F)F |  | 993 nM (active) |
| O=S(=O)(O)C(F)(F)C(F)(F)C(F)(F)C(F)(F)C(F)(F)C(F)(F)F | inactive |  |
| CN(C)c1nc(=O)n(C2CCCCC2)c(=O)n1C | inactive |  |
| Cc1ccccc1CO[C@@H]1C[C@@]2(C(C)C)CC[C@]1(C)O2 | inactive |  |
| O=C(N[C@H]1CN2CCC1CC2)c1cc2ccoc2cn1 | inactive |  |
| CCOCCOC(C)=O | inactive |  |
| Clc1ccc(Cl)cc1 | inactive |  |
| Oc1ccc(C(c2ccc(O)cc2)(C(F)(F)F)C(F)(F)F)cc1 | inactive |  |
| CCC(C)(CC)c1cc(NC(=O)c2c(OC)cccc2OC)on1 | inactive |  |
| C[C@]12CCC(=O)C=C1CC[C@@H]1[C@@H]2CC[C@@]2(C)[C@H]1CC[C@]2(C)O | inactive |  |
| CCCCCCCCCC[N+](C)(C)CCCCCCCCCC | inactive |  |
| Oc1c(Cl)c(Cl)c(Cl)c(Cl)c1Cl |  | 2100 nM (active) |
| Cc1cc(-c2ccc(N)c(C)c2)ccc1N | inactive |  |
| ClC1=C(Cl)[C@]2(Cl)[C@@H]3[C@H]4C[C@H]([C@@H]5O[C@H]45)[C@@H]3[C@@]1(Cl)C2(Cl)Cl | inactive |  |
